Results: PubChem BioAssay AID2284386 (EPA ToxCast)
The source made the active and inactive calls. Rule for the calls: active = hit-call score of the fitted dose curve at least 0.9, where 1 is the maximum; inactive = score below 0.9.

Target: Peroxisome proliferator-activated receptor gamma (Homo sapiens) (UniProt P37231)
Test: ERF_FR_NR_COA_hPPARG: Eurofins (ERF) Nuclear Receptor (NR) Functional Coactivator Assay for human Peroxisome Proliferator-activated Receptor gamma (PPARg) Agonism, conducted at France lab site
Procedure: ERF_FR_NR_COA_hPPARG is a biochemical, single-readout assay that uses extracted gene-proteins in a cell-free assay. Measurements were taken 2 hours after chemical dosing in a 384-well plate. See PPARgamma Human NHR Functional Agonist Coactivator Assay, Cerep.ERF_FR_NR_COA_hPPARG is an assay component calculated from the ERF_FR_NR_COA_hPPARG assay. It is designed to measure FRET using a type of binding reporter as detected by fluorescence intensity of Rosiglitazone with fluorimetry technology.Data from the assay component ERF_FR_NR_COA_hPPARG was analyzed at the assay endpoint, ERF_FR_NR_COA_hPPARG, in the positive analysis fitting direction relative to DMSO as the negative control and baseline of activity. Using a type of binding reporter, gain-of-signal activity can be used to understand changes in binding as they relate to gene PPARG. To generalize the intended target to other relatable targets, this assay endpoint is annotated to the nuclear receptor intended target family, where the subfamily is non-steroidal.
Test compound and/or vehicle is incubated with the 2 nM receptors and coactivator peptide for 180 minutes at room temperature. Determination of the amount of complex formed is read spectrofluorimetrically (excitation: 337 nm, emission: 520/490 nm). Test compound-induced increase fluorescence by 50 percent or more (>/=50%) relative to 1 uM GW1929 response indicates possible PPARgamma receptor agonist activity. Test compound-induced inhibition of 5 nM GW1929-induced fluorescence response by 50 percent or more (>/=50%) indicates receptor antagonist activity.

Chain of Peroxisome proliferator-activated receptor gamma (Homo sapiens) (P37231 whole entry, looked up): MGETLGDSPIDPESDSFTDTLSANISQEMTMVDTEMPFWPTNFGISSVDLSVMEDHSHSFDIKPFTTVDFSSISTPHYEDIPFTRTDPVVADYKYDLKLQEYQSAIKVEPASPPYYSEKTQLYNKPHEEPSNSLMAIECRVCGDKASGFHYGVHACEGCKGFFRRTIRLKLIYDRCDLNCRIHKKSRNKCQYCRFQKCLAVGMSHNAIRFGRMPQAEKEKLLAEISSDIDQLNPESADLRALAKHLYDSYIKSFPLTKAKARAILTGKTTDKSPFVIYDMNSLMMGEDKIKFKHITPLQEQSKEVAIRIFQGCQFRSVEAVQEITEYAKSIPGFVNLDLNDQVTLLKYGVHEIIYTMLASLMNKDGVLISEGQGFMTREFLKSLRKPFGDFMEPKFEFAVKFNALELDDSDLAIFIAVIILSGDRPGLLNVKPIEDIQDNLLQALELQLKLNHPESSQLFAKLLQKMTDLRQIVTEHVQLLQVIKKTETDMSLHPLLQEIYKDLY

SMILES	outcome
NC(=O)c1nc(-c2cccc(-c3cc(F)ccc3OCC(F)(F)C(F)(F)F)c2)n[nH]1	inactive
O=C(O)CCC(F)(F)C(F)(F)C(F)(F)F	inactive
O=C(CC(=O)C(F)(F)C(F)(F)C(F)(F)F)c1cccs1	inactive
